Inconclusive results are not listed. Calls of active or inactive are those of the source. Unless noted, the call rests on the fitted dose curve; in most records, active means well fitted curve in the direction sought with a large enough effect; inconclusive means small, poorly fitted or top-dose-only effect, or another doubt; inactive means no such curve, though single readings can be large; an effect the other way counts as inactive or inconclusive.
Columns and labels:
[1] = biological target: Ubiquitin carboxyl-terminal hydrolase 1 (Homo sapiens) (UniProt O94782); assay: Inhibitors of USP1/UAF1: Pilot qHTS (AID 504865); further: nearly all actives have a fitted effect of over 35% in size; further: potency means the concentration at half of the fitted maximal effect
Sequence of Ubiquitin carboxyl-terminal hydrolase 1 (Homo sapiens) (O94782 whole entry, looked up): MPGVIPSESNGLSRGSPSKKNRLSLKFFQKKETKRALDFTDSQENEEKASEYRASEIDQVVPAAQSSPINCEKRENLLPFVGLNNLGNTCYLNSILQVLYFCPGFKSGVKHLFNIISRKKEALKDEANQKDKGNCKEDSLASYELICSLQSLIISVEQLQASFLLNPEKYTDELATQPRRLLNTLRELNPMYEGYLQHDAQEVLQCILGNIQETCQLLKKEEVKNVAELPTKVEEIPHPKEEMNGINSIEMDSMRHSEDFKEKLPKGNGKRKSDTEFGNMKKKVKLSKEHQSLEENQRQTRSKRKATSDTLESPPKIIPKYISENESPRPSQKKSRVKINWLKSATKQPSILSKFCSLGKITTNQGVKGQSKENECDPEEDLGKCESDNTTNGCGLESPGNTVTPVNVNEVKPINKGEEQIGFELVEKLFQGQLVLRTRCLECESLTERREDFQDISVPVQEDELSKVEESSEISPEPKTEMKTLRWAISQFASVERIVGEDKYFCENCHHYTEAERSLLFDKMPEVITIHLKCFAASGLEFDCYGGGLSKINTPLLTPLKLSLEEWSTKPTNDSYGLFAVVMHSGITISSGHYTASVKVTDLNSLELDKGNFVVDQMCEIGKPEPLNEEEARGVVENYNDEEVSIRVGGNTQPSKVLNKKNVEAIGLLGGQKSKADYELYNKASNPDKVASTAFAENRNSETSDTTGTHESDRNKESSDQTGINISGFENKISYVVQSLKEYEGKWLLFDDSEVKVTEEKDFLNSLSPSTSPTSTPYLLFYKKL
Outline: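 USP1/UAF1 complex (1nM) preincubated with compound 15 min at room temperature, then Ub-Rho substrate (150nM final) added. Fluorescence read kinetically at 480/540 nm, 6 reads every 60 seconds. Buffer: 50mM HEPES pH 7.8, 0.5mM EDTA, 0.1 mg/ml BSA, 1mM TCEP, 0.01% Tween-20.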

[2] = S16 Schwann cell viability assay (CellTiter-Glo assay) (AID 624031);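 further: cellular ATP luminescence as a viability measure; plate controls were DMSO-treated cells for no effect and cell-free wells for full effect; nearly all actives have a fitted effect of over 70% in size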
Outline: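 Native S16 rat Schwann cells in DMEM/10% FBS without phenol red were incubated overnight, then exposed to compounds for 24 h at 37 °C/5% CO2. Viability was read as ATP luminescence (CellTiter-Glo), normalized to no-cell wells and DMSO (0%).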

[3] = S16 Schwann cell PMP22 intronic element firefly luciferase assay (AID 624032);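 further: plate controls were DMSO for no effect and PTC124 positive control mean for full effect; nearly all actives have a fitted effect of over 30% in size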
Outline: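 Rat S16 Schwann cells stably carrying firefly luciferase driven by a PMP22 intronic element, in 10% FBS, treated 24 h at 37 C. ONE-Glo luminescence normalized to PTC124 control and DMSO (0%); curves classed by r2, magnitude and activity.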

CP266 = assay: qHTS profiling for inhibitors of Plasmodium falciparum proliferation (AID 504749);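 further: 0% = DMSO vehicle and full inhibition = artemisinin control; nearly all actives have a fitted effect of over 60% in size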; details: P. falciparum in erythrocytes, SYBR Green DNA, 72 h; series mostly up to 28.7 µM
Outline: (§1)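 Each compound contacts P. falciparum-infected red blood cells for 72 h at 37 C; lysis buffer (Tris, EDTA, saponin, Triton X, SYBR Green I) is added and fluorescence measured next morning; values normalized to controls.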

W2 = assay: as above; details: P. falciparum in erythrocytes, SYBR Green DNA, 72 h; series mostly up to 28.7 µM
Outline: as §1

[4] = S16 Schwann cell PMP22 intronic element beta-lactamase assay (AID 624044; calls by dose curve;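 further: 0% = DMSO and -100% = potassium clavulanate positive control; nearly all actives have a fitted effect of over 15% in size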); details: S16 rat Schwann cells, PMP22 element beta-lactamase FRET, 24 h; ratio activity, negative = inhibition: at 38.3 µM (top of the series)
Outline: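 Beta-lactamase reporter under a PMP22 intronic regulatory element in stable S16 rat Schwann cells; 24 h compound exposure. 460 nm blue signal normalized between DMSO (0%) and potassium clavulanate, with 535 nm FRET tracking viability; curves classed by r2 and response.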

[5] = biological target: Androgen receptor (Homo sapiens) (UniProt P10275); assay: qHTS assay for small molecule agonists of androgen receptor signaling (AID 588515; active means well fitted curve in the direction sought with a large enough effect in the signal ratio, with a control signal flat; the % refers to the signal ratio; further: on the % scale 0 is the no-effect control and ±100 the full control effect); details: AR-UAS-bla HEK293, beta-lactamase ratio, agonist 16 h; stronger effect = higher value
Sequence of Androgen receptor (Homo sapiens) (P10275 whole entry, looked up): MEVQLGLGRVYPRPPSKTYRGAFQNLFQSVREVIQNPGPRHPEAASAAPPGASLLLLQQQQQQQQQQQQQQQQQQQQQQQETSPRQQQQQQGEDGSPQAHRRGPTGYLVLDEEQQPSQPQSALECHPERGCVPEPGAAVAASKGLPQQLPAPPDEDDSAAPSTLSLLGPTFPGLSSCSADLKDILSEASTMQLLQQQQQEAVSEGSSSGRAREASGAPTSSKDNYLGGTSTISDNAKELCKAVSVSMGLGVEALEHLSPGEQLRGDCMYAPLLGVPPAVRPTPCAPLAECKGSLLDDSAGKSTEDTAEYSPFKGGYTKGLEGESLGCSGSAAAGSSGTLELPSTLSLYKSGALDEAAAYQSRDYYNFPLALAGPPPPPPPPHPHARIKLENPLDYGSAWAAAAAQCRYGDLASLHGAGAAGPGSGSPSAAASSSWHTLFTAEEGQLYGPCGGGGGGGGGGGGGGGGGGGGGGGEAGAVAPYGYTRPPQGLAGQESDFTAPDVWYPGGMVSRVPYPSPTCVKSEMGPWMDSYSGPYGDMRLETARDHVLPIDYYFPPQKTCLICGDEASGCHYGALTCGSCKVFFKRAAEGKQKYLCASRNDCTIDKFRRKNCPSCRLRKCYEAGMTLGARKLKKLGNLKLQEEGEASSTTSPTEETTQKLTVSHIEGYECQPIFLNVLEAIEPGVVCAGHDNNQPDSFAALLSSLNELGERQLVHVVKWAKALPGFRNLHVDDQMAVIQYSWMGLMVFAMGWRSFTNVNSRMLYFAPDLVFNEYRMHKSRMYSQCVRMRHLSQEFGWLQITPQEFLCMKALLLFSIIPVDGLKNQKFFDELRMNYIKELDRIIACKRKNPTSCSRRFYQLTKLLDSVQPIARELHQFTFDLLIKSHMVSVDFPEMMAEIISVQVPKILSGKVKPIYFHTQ
Outline: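 Stimulation of an AR-responsive β-lactamase reporter in GripTite HEK293 cells was measured after 16 h compound exposure at 37 °C, via CCF4 fluorescence after 2 h RT. EC50 from Hill fits, normalized to R1881 at 30 nM.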

[6] = biological target: Androgen receptor (Homo sapiens) (UniProt P10275); assay: qHTS assay for small molecule antagonists of androgen receptor signaling (AID 588516; active means well fitted curve in the direction sought with a large enough effect in the signal ratio, with a control signal flat, not every such curve was filed as active; the % refers to the signal ratio; further: on the % scale 0 is the no-effect control and ±100 the full control effect)
Outline: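 AR-UAS-bla-GripTite HEK 293 cells (2000/well, 5 h at 37 C) received compound titrations, then R1881 at 10 nM final; after 16 h at 37 C, CCF4 dye 2 h RT, beta-lactamase fluorescence read; IC50 from Hill fits.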

[7] = biological target: Bile acid receptor (Homo sapiens) (UniProt Q96RI1); assay: qHTS assay for small molecule antagonists of farnesoid X receptor signaling (AID 588526; calls by dose curve; further: on the % scale 0 is the no-effect control and ±100 the full control effect)
Sequence of Bile acid receptor (Homo sapiens) (Q96RI1 whole entry, looked up): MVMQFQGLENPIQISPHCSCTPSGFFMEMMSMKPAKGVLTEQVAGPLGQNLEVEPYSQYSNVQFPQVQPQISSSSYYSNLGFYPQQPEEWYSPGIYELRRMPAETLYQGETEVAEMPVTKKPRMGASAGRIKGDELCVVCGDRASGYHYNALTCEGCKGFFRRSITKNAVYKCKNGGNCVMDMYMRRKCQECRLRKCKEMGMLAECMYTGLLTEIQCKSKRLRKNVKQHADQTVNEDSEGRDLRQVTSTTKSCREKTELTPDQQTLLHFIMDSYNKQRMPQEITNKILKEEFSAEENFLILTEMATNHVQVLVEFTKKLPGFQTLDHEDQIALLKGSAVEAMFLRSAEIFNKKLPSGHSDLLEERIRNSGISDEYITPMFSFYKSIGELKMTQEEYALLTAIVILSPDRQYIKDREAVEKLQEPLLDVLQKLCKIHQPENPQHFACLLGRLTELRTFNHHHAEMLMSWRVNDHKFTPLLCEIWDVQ
Outline: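 Antagonist mode: titrated compounds tested against chenodeoxycholic acid stimulation (normalized to 50 uM CDCA and DMSO) in GeneBLAzer HEK293T cells for 16 h. Beta-lactamase read by CCF4 fluorescence; IC50 from Hill fits.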

[8] = qHTS assay for small molecule antagonists of peroxisome proliferator-activated receptor delta signaling (AID 588535; active means well fitted inhibition curve with a large enough effect in the signal ratio, with a control signal flat, not every such curve was filed as active; the % refers to the signal ratio;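 on max response: cells co-treated with a PPAR-delta agonist as stimulator during compound exposure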); details: HEK293T PPARd-UAS-bla, beta-lactamase FRET ratio, 18 h; 460 nm channel
Outline: (§2)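 Fluorescence from CCF4-loaded GeneBLAzer PPAR-delta-UAS-bla HEK293T cells (2 hrs RT loading) quantified reporter inhibition after an 18 hr, 37 C compound exposure across a titration.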

[9] = biological target: Peroxisome proliferator-activated receptor delta (Homo sapiens) (UniProt Q03181); assay: as above
Sequence of Peroxisome proliferator-activated receptor delta (Homo sapiens) (Q03181 whole entry, looked up): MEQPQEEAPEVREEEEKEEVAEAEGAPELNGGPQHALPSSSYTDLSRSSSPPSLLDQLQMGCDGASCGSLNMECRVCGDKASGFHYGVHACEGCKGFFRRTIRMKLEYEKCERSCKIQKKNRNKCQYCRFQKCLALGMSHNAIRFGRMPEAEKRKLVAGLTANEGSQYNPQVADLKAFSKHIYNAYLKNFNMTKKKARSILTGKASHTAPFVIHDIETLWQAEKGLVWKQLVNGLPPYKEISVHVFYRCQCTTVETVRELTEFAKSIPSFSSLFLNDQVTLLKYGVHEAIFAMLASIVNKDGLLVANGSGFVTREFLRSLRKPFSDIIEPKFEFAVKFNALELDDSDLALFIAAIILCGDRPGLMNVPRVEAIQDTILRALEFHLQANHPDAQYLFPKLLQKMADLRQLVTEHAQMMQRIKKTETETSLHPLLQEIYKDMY
Outline: as §2

[10] = biological target: Peroxisome proliferator-activated receptor gamma (Homo sapiens) (UniProt P37231); assay: qHTS assay for small molecule agonists of peroxisome proliferator-activated receptor gamma signaling (AID 588536; active means well fitted curve in the direction sought with a large enough effect in the signal ratio, with a control signal flat, not every such curve was filed as active; the % refers to the signal ratio;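 further: 0% = DMSO basal wells and 100% = rosiglitazone at 2 µM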)
Outline: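 Using GeneBLAzer HEK293 cells, response was quantified by CCF4 fluorescence and normalized between basal DMSO (0%) and rosiglitazone 2 uM (100%); curves yielded half-maximal stimulation concentration and efficacy.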

[11] = biological target: Vitamin D3 receptor (Homo sapiens) (UniProt P11473); assay: qHTS assay for small molecule antagonists of vitamin D receptor signaling (AID 588541; calls by dose curve;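 further: receptor activated by calcitriol during compound treatment; on the % scale 0 is the no-effect control and ±100 the full control effect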)
Sequence of Vitamin D3 receptor (Homo sapiens) (P11473 whole entry, looked up): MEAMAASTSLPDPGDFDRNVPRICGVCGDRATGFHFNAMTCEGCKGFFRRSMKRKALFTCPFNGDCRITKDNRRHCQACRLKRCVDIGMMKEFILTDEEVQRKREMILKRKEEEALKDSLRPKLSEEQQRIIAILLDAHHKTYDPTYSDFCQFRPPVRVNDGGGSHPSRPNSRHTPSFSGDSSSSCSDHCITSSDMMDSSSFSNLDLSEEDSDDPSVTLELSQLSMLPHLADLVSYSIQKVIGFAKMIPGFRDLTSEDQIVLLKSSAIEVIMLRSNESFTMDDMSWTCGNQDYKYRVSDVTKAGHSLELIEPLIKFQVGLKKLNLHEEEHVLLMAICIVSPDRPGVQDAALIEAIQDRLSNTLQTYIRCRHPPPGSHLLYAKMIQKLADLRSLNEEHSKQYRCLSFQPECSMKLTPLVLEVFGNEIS
Outline: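 VDR-UAS-bla HEK293T cells in 2% charcoal-stripped FBS were stimulated with 1-alpha,25-dihydroxyvitamin D3 (3 nM final) plus compound for 16 h at 37 C. The beta-lactamase CCF4 readout was normalized to 50 nM agonist and DMSO, and Hill fits gave IC50.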

[12] = biological target: Vitamin D3 receptor (Homo sapiens) (UniProt P11473); assay: qHTS assay for small molecule agonists of vitamin D receptor signaling (AID 588543; calls by dose curve;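 further: 0% = DMSO basal and 100% = reference agonist control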)
Outline: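 GeneBLAzer VDR-UAS-bla HEK293T cells in 2% charcoal-stripped FBS medium were dosed with compound titrations for 16 h at 37 °C; CCF4 β-lactamase readout (405 nm ex, 460/530 nm em). EC50 and efficacy from Hill fits, normalized to 50 nM calcitriol (100%) and DMSO (0%).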

[13] = qHTS assay for small molecule agonists of retinoid X receptor alpha signaling (AID 588544); details: HEK293T RXRa-UAS-bla, beta-lactamase reporter, 18 h; 530 nm emission
[14] = biological target: Thyroid hormone receptor beta (Homo sapiens) (UniProt P10828); assay: qHTS assay for small molecule agonists of thyroid hormone receptor beta signaling (AID 588545; calls by dose curve)
Sequence of Thyroid hormone receptor beta (Homo sapiens) (P10828 whole entry, looked up): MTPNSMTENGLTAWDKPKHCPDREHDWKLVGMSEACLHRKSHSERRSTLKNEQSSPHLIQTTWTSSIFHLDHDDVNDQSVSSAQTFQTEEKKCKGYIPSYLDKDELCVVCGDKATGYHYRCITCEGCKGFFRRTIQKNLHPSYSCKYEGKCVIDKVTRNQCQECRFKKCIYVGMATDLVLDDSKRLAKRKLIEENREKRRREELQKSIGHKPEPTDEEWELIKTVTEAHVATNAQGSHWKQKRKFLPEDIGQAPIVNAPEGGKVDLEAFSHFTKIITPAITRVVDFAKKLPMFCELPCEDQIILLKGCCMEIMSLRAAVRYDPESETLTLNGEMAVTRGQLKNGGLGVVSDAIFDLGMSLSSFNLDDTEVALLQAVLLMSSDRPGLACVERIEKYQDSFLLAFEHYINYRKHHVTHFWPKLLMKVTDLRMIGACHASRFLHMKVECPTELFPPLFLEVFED
Outline: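 Cells (2500/well) were seeded, incubated 4 hrs at 37 C, dosed with a compound series, incubated 18 hrs, loaded with CCF4 dye for 2 hrs at RT, then read for fluorescence. Data were scaled between DMSO (0%) and 10 nM T3 (100%).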

[15] = biological target: Tyrosyl-DNA phosphodiesterase 1 (Homo sapiens) (UniProt Q9NUW8); assay: Confirmation Assay for Inhibitors of Tyrosyl-DNA Phosphodiesterase (TDP1) (AID 489007); details: recombinant human TDP1 enzymatic activity, dose-response; further: potency means the concentration at half of the fitted maximal effect; nearly all actives have a fitted effect of over 40% in size
Sequence of Tyrosyl-DNA phosphodiesterase 1 (Homo sapiens) (Q9NUW8 whole entry, looked up): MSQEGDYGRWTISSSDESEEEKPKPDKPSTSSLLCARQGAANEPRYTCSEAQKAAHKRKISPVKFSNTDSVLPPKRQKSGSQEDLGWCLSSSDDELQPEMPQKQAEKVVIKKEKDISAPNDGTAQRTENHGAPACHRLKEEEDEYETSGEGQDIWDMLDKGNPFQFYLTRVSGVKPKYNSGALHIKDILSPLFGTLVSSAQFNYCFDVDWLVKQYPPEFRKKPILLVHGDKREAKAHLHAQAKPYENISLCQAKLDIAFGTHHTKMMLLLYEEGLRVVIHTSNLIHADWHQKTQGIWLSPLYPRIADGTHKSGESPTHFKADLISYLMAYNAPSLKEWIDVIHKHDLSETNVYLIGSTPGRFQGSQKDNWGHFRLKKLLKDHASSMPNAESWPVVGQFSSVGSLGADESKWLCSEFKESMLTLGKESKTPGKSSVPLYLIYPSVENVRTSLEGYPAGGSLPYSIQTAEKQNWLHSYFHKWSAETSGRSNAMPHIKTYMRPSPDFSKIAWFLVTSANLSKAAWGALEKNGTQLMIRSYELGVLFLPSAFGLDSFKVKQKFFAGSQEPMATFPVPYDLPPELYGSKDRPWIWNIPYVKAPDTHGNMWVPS
Outline: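 Compounds are preincubated 15 min at room temperature with 1 nM recombinant human Tdp1. The reaction starts on adding 15 nM FITC-phosphotyrosine DNA substrate, runs 5 min, and is detected by AlphaScreen beads after 10 min.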

[16] = biological target: Cytochrome P450 3A4 (Homo sapiens) (UniProt P08684); assay: qHTS Assay for Inhibitors and Substrates of Cytochrome P450 3A4 (AID 884); further: on the % scale 0 is the no-effect control and ±100 the full control effect; nearly all actives have a fitted effect of over 50% in size
Sequence of Cytochrome P450 3A4 (Homo sapiens) (P08684 whole entry, looked up): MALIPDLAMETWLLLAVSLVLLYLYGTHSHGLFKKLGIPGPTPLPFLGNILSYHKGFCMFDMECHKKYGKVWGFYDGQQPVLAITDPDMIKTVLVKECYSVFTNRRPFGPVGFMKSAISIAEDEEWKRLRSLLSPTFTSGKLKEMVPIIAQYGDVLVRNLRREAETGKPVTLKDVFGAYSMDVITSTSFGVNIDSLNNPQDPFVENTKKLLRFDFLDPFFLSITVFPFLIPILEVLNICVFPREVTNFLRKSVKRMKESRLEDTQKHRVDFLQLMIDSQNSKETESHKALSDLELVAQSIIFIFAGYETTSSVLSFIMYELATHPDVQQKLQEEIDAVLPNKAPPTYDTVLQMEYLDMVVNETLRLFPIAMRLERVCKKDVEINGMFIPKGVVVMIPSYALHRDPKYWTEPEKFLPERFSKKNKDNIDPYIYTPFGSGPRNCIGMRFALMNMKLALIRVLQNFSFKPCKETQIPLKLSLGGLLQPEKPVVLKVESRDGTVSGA
Outline: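 Luminescent readout of luciferin produced by CYP3A4 (20 nM) dealkylation of Luciferin-PPXE, 25 uM (its KM). NADPH-driven reaction ran 60 min at RT after 10 min compound preincubation; data scaled to 57 uM ketoconazole as 100% inhibition.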

[17] = Confirmation and Secondary Assay for Modulators of Hemoglobin Beta Chain Splicing at IVS2 705 locus (AID 930);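 further: HeLa cells stably expressing the EGFP-705 splicing reporter; % of control where 0% means no effect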
Outline: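 HeLa cells stably carrying EGFP interrupted by mutant beta-globin IVS2-705 intron (CMV-driven) were seeded at 500 cells/well, treated next day with compound for 2 days at 37C; corrected splicing restores EGFP, read as total peak GFP intensity per well.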

CC12C=CC(=O)C=C1[C@@H](F)CC1C2C(O)CC2(C)C1CC[C@]2(O)C(=O)CO (stereo partly specified)
inactive: Potency [1] | Potency [2] | Potency [3] | Potency (CP266) | Potency (W2)

COC(c1ccccc1)(c1ccccc1)C(Oc1nc(C)cc(C)n1)C(=O)O (stereo unspecified)
inactive: Potency [1] | Potency [2] | Potency [3] | Potency [4] | Potency (CP266) | Potency (W2)

CC1CCC(C(C)C)C(O)C1 (stereo unspecified)
-16.3%: max response [13]
inactive: Potency [1] | activation [5] 13.2% | outcome [6] | Potency [7] | outcome [9] | outcome [10] | Potency [11] | outcome [12] | outcome [14] | Potency [2] | Potency [3] | Potency [4] | Potency (CP266) | Potency (W2)
8.18%: max response [8]

O=C(COc1ccc2oc(-c3ccccc3)cc(=O)c2c1)NCc1ccco1
active: Potency [15] 44.7 µM

C=CCn1c(=O)n(C2OC(CO)C(O)C2O)c2nc(N)[nH]c(=O)c21 (stereo unspecified)
inactive: Potency [1] | Potency [2] | Potency [3] | Potency [4] | Potency (CP266) | Potency (W2)

CC(C)CN(C(=O)COC(=O)c1cc2c(s1)CCC2)C1CCS(=O)(=O)C1 (stereo unspecified)
active: Potency [15] 44.7 µM

O=C1CC[C@H](C(=O)N[C@@H]2C[C@H]2c2ccccc2)N1
inactive: Potency [1] | Potency [2] | Potency [3] | Potency [4] | Potency (CP266) | Potency (W2)

Cc1cc(N2C(=O)C3C4C=CC(C4)C3C2=O)ccc1NC(=O)c1cccs1 (stereo unspecified)
active: Potency [15] 70.8 µM

CCCCC/C(C=O)=C/c1ccccc1
inactive: Potency [1] | Potency [2] | Potency [3] | Potency [4] | Potency (CP266) | Potency (W2)

O=[N+]([O-])O[C@H]1CO[C@H]2[C@@H]1OC[C@H]2O
inactive: Potency [1] | Potency [2] | Potency [3] | Potency [4] | Potency (CP266) | Potency (W2)

CO/N=C(/C(=O)N[C@H]1C(=O)N2C(C(=O)O)=C(COC(C)=O)CSC12)c1csc(N)n1 (stereo partly specified)
inactive: Potency [16] | Potency [17]
active: Potency [15] 8.91 µM | Potency [1] 39.8 µM

CC(=O)OCC1=C(C(=O)O)N2C(=O)C(NC(=O)CSc3ccncc3)[C@@H]2SC1 (stereo partly specified)
active: Potency [15] 14.1 µM
inactive: Potency [17] | Potency [1]

CNC1C(O)C(OC2C(N)CC(N)C(OC3OC(CN)=CCC3N)C2O)OCC1(C)O (stereo unspecified)
inactive: Potency [1] | Potency [2] | Potency [3] | Potency (CP266) | Potency (W2)

Reference: PubChem BioAssay (NCATS)
